# Hit rate of the full screen: of about 360,000 compounds, about 17,000 (4.7%) were called active. Inconclusive results (about 5%) are left out. Cut-off read from the data, not from the text of the source: active = activity change below about -50%; inconclusive = mostly about -30% to -49%; inactive = weaker than that. The full list was thinned out, with actives kept by preference.
# Test: qHTS for Inhibitors of Inflammasome Signaling: IL-1-beta AlphaLISA Primary Screen
# Conditions: THP-1 LPS/ATP IL-1B secretion, 16 h; at 57.5 µM, active compounds read low
# Procedure, shortened: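 Secreted IL-1B measured by AlphaLISA bead assay after 16 h compound exposure of THP-1 cells; compounds (final up to 57.5 uM) added 1 h before LPS (250 ng/mL) and ATP (1.25 mM) stimulation; lower signal means less secretion.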
# % is set by controls: 0 for no effect and ±100 for the full control effect.
row,Compound,activity change
1,COc1ccc2sc(-c3ccccc3OC)c(-c3ccc(OCCN4CCCC4)cc3)c2c1,-51% (active)
2,Cc1ccc(SCC(=O)N2CCN(c3ccc(F)cc3)CC2)cc1,-12.4% (inactive)
3,O=C(Nc1ccc(C2CC2(Cl)Cl)cc1)c1cccc([N+](=O)[O-])c1 (configuration not stated),-90.4% (active)
4,CC(C)C[C@H](NC(=O)N1CC(=O)Nc2ccccc21)C(=O)N[C@H](Cc1ccccc1)C(=O)O,4.57% (inactive)
5,CCOc1ccc(S(=O)(=O)N2CCN(C(=O)c3oc4ccccc4c3C)CC2)cc1,-12.6% (inactive)
6,CCOc1ccc2[nH]c(=O)c(CN(Cc3nnnn3Cc3ccccc3)CC3CCCO3)cc2c1 (configuration not stated),-63.9% (active)
7,CC/C(=C\c1ccc(Cl)cc1)c1ccncc1,3.7% (inactive)
8,Cc1cccc(-n2cc(CN3CCN(C(=O)c4ncn[nH]4)CC3)c(-c3cccc(F)c3)n2)c1,0.119% (inactive)
9,Cc1nn(-c2ncc(C(F)(F)F)cc2Cl)c(=O)n1-c1ccccc1,24.1% (inactive)
10,O=C(Nc1ccc2c(c1)OCCO2)C(C1CC1)N1CCC(Cc2ccccc2)CC1 (configuration not stated),11.6% (inactive)
11,C[C@H]1CN([C@@H](C)CO)C(=O)CCCn2cc(nn2)CO[C@@H]1CN(C)C(=O)Nc1ccccc1,-2.98% (inactive)
12,O=C(Nc1ccncc1)c1cc2ccccc2o1,-4.22% (inactive)
13,COc1cc(OC)cc(C2=Cc3ccccc3C(CC(=O)c3ccco3)N2c2ccc(-c3cnc(OC)nc3)cc2)c1 (configuration not stated),3.59% (inactive)
14,CCOC(=O)c1nnn(-c2nonc2-n2cccc2)c1CN1CCOCC1,9.61% (inactive)
15,O=C1NC[C@H](CCCCN2C[C@H](Cc3ccccc3)N(Cc3ccccc3)C(=O)C2=O)N(CCc2ccc(O)cc2)C1=O,0% (inactive)
16,Cc1ccc(NC(=O)c2cnc(SCC(=O)NCC3CCCO3)n(C)c2=O)cc1 (configuration not stated),-103% (active)
17,C=C(C)C1CC=C(C)/C(=N\NC(=O)CNc2ccccc2OC)C1 (configuration not stated),-1.86% (inactive)
18,CC1(C(=O)NS(=O)(=O)c2cccc(OC(F)F)c2)CCN1C(=O)COc1ccc(Cl)cc1 (configuration not stated),48.6% (inactive)
19,C[C@@H]1CN([C@@H](C)CO)C(=O)c2cc(Br)cnc2O[C@H]1CN(C)Cc1ccc(-c2ccccc2)cc1,-13.1% (inactive)
20,CCOc1cc2[nH]c(=S)n(Cc3ccc(C(=O)N4CCN(C)CC4)cc3)c(=O)c2cc1OCC,-53.6% (active)
21,COc1ccc(CCNC(=O)c2c(C)nn(-c3ccccc3)c2Cl)cc1,-6.31% (inactive)

row,Compound,activity change
1,CC1CCN(C(=O)c2ccccc2NC(=O)Cc2ccccc2)CC1,29.6% (inactive)
2,CC(O)CNCCOc1cccc(Oc2ccccc2)c1 (configuration not stated),-29% (inactive)
3,CCN(CC)c1ccc(NC(=O)c2ccc(=O)[nH]c2)cc1S(=O)(=O)Nc1ccc(OC)cc1,-3.18% (inactive)
4,CC(C)C[C@H]1CN([C@@H](Cc2ccccc2)CN2CCC[C@@H]2CN2C(=O)C(=O)NC[C@@H]2Cc2ccc(O)cc2)C(=O)C(=O)N1CCc1ccccc1,0% (inactive)
5,Cc1ccc(C)c(OCCC(=O)OCC(=O)NC(=O)NCc2ccccc2)c1,-87.8% (active)
6,O=[N+]([O-])c1ccc(COc2ccccc2CN2CCOCC2)cc1,-17.6% (inactive)
7,O=C(Nc1ccccc1Cl)/C(Cl)=C(\Cl)S(=O)c1ccccc1 (configuration not stated),-103% (active)
8,CCOc1ccc(C(=O)Nc2ccncc2)cc1,-73.6% (active)
9,C/C(COc1ccccc1)=N\NC(=O)c1nnn(-c2nonc2N)c1-c1ccc(C)cc1,-10.3% (inactive)
10,Cc1cc(C)n(-c2nc(C(F)(F)F)nc3ccccc23)n1,21.5% (inactive)
11,COc1ccc(NC(=O)c2cc(-c3ccc(C)o3)nc3ccccc23)cc1,-5.74% (inactive)
12,CCCc1nn2c(=O)cc(CSCC(=O)Nc3cccc(C)c3)nc2s1,19.5% (inactive)
13,CN(C)CCNC(=O)c1cccc(-c2cnc3c(NC=O)cc(-c4cccc(C(F)(F)F)c4)cn23)c1,-107% (active)
14,Cc1ccc(C)n1NC(=O)c1ccc([N+](=O)[O-])cc1,-5.32% (inactive)
15,O=C(CSc1ncn[nH]1)NCc1ccc2c(c1)OCO2,17.5% (inactive)
16,CC(=O)NS(=O)(=O)c1ccc(N/C(N)=N/c2nc(C)cc(C)n2)cc1,34.9% (inactive)
17,CC(=O)c1cccc(-c2ccc(CN3C(CC(C)C)C(=O)N(Cc4cn(CC5CCCCC5)nn4)CCS3(=O)=O)cc2)c1 (configuration not stated),-9.9% (inactive)
18,Cc1nc2ccccc2c(-c2ccccc2)c1C(=O)c1ccccc1,29.5% (inactive)
19,Fc1cccc(Cc2c(-c3cccc(Cl)c3)nc3ccc(Br)cn23)c1,88.1% (inactive)
20,c1ccc2c(c1)nnn2-c1ccncc1,-56.6% (active)
21,COc1ccc(NC(=O)c2cccc(Cl)c2)c[n+]1[O-],-0.66% (inactive)

row,Compound,activity change
1,COC(=O)C[C@@H]1C=C[C@@H](NC(=O)c2cccnc2)[C@@H](CO)O1,2.57% (inactive)
2,COC(=O)c1cc2n(n1)CCCNC2=O,-12.8% (inactive)
3,C=CC[C@@H](Cc1ccc(F)cc1)C(=O)OC[C@H]1CCCN1C(=O)[C@H](CC=C)CC(=O)N(CCO)Cc1ccccc1,-21.2% (inactive)
4,CCOc1ccc(C(O)Cn2c(=N)n(CCN3CCCCC3)c3ccccc32)cc1 (configuration not stated),-60.3% (active)
5,CN1CCC(N(C)C(=O)c2ccc(Cl)c(S(=O)(=O)Nc3ccc(Cl)cc3)c2)CC1,-20% (inactive)
6,COc1ccccc1CCNS(=O)(=O)c1cn(C)nc1C,-3.36% (inactive)
7,COc1ccc(CNc2ncnc3ccccc23)cc1,-5.53% (inactive)
8,COc1ccc(NC(=O)N(C)C[C@@H]2OCc3cn(nn3)CCCC(=O)N([C@H](C)CO)C[C@H]2C)c(OC)c1,9.8% (inactive)
9,Cc1ccc(C(CNC(=O)Nc2cccc(C)c2)N2CCN(C)CC2)cc1 (configuration not stated),-20.1% (inactive)
10,COc1ccc(C(C[N+](=O)[O-])n2nc(C)cc2C)cc1 (configuration not stated),-102% (active)
11,CCOc1ccc(CCNC(=O)CSc2cc(=O)n(C)c3ccc(Cl)cc23)cc1OCC,15.4% (inactive)
12,CN(C)CCOc1ccc(Cl)cc1C(C)(C)C,-13.6% (inactive)
13,O=C(Nc1ccc2c(c1)[C@@H]1C[C@@H](CC(=O)N3CCCCC3)O[C@@H](CO)[C@@H]1O2)NC1CCCCC1,7.94% (inactive)
14,COc1ccc(C2=Nc3ccccc3NC(=O)C2N(C(=O)c2cc3ccccc3[nH]2)c2ccccc2)cc1 (configuration not stated),16.6% (inactive)
15,CCCCCCCCCCOC(=O)Cn1c(COc2ccc(C)cc2)[n+](C)c2ccccc21,-90.4% (active)
16,CCc1c(-c2ccc(F)cc2)ncn1Cc1cccc(-c2ccccc2)c1,4.55% (inactive)
17,CCCC(=O)Nc1ncnc2c1ncn2[C@@H]1O[C@@H]2OP(=O)(O)OC[C@H]2[C@H]1OC(=O)CCC,0% (inactive)
18,O=C(COC(=O)C1CCCO1)Nc1nc(-c2ccc(F)cc2)cs1 (configuration not stated),-13.3% (inactive)
19,O=C(C[C@H]1C[C@@H]2c3cc(NC(=O)C4CCC4)ccc3O[C@@H]2[C@H](CO)O1)NC1CCCCC1,13% (inactive)
20,COc1cc(C(=O)OC(C)C(=O)NCC2CCCCC2)cc(NC(=O)c2ccco2)c1OC (configuration not stated),-6.5% (inactive)

# Source: PubChem BioAssay AID743279 (National Center for Advancing Translational Sciences (NCATS), 2014)
